In article PMC7862700, “An all-to-all approach to the identification of sequence-specific readers for epigenetic DNA modifications on cytosine” one finds binding signal data, which are given here for one sequence.

Common to all, as to assay: DAPPL (digital affinity profiling via proximity ligation, sequencing); 10 mM Tris-HCl pH 7.5, 50 mM NaCl, 1 mM DTT, 4% glycerol, room temperature, 30 min; GST-TFs on glutathione beads, 16-mer random dsDNA library, 0.1% formaldehyde crosslink after washing; high values mean tight binding
Test [1] has as its target T1, FEV (Homo sapiens, UniProt Q99581 1-238).
T1 sequence: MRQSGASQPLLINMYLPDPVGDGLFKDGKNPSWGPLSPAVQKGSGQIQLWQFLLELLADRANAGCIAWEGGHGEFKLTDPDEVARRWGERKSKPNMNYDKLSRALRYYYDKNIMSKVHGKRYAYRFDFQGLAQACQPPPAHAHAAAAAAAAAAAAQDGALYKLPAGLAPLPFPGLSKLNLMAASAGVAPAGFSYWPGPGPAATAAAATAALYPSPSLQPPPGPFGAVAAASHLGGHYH
The settings on record: protein: recombinant; tags: N-terminal GST; dsDNA, one strand shown. The procedure, abridged:
(§1)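 Each value of binding signal is a hexamer's read frequency for a factor divided by the same hexamer's frequency in the tag-only sample. Barcoded, bead-captured GST fusions of human transcription factors made in yeast were pooled with that sample and incubated with 200 nmole of a random double-stranded 16-mer DNA library in Tris/NaCl/DTT/glycerol buffer at room temperature for 30 min. Washing, 0.1% formaldehyde crosslinking, proximity ligation, PCR and Illumina NextSeq500 sequencing followed.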

Test [2] concerns the target ETV5 (Homo sapiens, UniProt P41161 1-510). The settings on record: protein: recombinant; tags: N-terminal GST; dsDNA, one strand shown. The procedure, abridged:
as §1

Test [3] concerns the target HSF1 (Homo sapiens, UniProt Q00613 1-529). The settings on record: protein: recombinant; tags: N-terminal GST; chain copies: 3; dsDNA, one strand shown. The procedure, abridged:
as §1

Test [4] deals with T2, SPIC (Homo sapiens, UniProt Q8N5J4 1-248).
T2 sequence: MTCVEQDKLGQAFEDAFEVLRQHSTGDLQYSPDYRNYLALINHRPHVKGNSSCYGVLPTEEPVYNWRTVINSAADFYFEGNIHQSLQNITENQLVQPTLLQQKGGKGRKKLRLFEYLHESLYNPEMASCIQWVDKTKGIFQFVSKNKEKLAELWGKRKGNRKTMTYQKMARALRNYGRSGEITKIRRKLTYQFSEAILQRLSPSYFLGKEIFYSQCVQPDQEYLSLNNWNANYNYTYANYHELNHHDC
As to conditions: protein: recombinant; tags: N-terminal GST; dsDNA, one strand shown. The procedure, abridged:
as §1

In test [5] the target is ELF4 (Homo sapiens, UniProt Q99607 1-663). The settings on record: protein: recombinant; tags: N-terminal GST; dsDNA, one strand shown. The procedure, abridged: as §1
The target in test [6] is T3, ELK4 (Homo sapiens, UniProt P28324-2 1-405).
T3 sequence: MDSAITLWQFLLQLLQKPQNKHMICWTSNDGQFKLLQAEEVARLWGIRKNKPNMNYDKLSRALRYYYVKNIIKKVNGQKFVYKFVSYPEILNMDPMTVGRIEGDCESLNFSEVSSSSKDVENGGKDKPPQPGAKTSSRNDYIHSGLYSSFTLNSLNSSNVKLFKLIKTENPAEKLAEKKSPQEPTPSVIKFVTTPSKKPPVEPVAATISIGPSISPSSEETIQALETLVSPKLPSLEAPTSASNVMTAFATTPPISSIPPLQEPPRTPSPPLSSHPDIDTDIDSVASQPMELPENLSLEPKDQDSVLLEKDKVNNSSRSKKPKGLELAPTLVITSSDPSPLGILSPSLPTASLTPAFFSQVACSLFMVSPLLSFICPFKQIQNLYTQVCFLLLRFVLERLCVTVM
The settings on record: protein: recombinant; tags: N-terminal GST; dsDNA, one strand shown. The procedure, abridged:
as §1

Test [7] addresses T4, ETV2 (Homo sapiens, UniProt O00321 1-342).
T4 sequence: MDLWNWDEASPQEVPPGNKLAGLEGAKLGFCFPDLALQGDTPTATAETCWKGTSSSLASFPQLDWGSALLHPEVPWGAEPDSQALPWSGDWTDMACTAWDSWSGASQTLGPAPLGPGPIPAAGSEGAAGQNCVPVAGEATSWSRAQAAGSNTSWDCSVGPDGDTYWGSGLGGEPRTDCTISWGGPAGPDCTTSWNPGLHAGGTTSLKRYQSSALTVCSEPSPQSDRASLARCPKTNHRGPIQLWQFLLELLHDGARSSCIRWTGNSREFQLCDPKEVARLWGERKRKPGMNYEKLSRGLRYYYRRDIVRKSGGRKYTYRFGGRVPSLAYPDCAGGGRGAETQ
As to conditions: protein: recombinant; tags: N-terminal GST; dsDNA, one strand shown. The procedure, abridged:
as §1

In test [8] the target is T5, ELF3 (Homo sapiens, UniProt P78545 1-371).
T5 sequence: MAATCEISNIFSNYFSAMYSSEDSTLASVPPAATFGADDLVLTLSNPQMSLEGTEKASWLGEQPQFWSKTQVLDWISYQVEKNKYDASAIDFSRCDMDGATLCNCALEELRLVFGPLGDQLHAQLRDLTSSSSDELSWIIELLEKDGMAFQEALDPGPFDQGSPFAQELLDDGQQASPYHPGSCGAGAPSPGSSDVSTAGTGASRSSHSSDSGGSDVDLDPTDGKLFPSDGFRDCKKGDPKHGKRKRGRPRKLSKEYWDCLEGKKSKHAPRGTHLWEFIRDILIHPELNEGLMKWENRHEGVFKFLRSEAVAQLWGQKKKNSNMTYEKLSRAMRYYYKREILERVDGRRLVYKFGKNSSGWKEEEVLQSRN
As to conditions: protein: recombinant; tags: N-terminal GST; dsDNA, one strand shown. The procedure, abridged: as §1

Test [9] concerns the target CRX (Homo sapiens, UniProt O43186 1-299). As to conditions: protein: recombinant; tags: N-terminal GST; dsDNA, one strand shown. The procedure, abridged: as §1
Test [10] has as its target ETV1 (Homo sapiens, UniProt P50549 1-477). The settings on record: protein: recombinant; tags: N-terminal GST; dsDNA, one strand shown. The procedure, abridged:
as §1

In test [11] the target is T6, ERF (Homo sapiens, UniProt P50548 1-548).
T6 sequence: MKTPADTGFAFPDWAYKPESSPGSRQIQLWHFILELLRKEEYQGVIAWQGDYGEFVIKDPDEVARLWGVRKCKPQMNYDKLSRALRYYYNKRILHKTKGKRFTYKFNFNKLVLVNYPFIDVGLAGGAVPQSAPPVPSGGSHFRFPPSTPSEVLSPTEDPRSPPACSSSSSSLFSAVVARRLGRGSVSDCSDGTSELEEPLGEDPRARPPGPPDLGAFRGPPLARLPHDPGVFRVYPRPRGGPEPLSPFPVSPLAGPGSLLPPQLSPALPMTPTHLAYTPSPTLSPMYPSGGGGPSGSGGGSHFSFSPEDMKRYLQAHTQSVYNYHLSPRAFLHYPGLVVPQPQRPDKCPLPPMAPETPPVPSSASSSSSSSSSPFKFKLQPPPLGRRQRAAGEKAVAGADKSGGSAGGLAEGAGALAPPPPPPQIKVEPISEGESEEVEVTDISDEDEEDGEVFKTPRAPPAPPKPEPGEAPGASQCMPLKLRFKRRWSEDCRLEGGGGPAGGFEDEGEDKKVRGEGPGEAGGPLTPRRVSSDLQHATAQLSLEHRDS
The settings on record: protein: recombinant; tags: N-terminal GST; dsDNA, one strand shown. The procedure, abridged: as §1

The target in test [12] is T7, ETV3L (Homo sapiens, UniProt Q6ZN32 1-361).
T7 sequence: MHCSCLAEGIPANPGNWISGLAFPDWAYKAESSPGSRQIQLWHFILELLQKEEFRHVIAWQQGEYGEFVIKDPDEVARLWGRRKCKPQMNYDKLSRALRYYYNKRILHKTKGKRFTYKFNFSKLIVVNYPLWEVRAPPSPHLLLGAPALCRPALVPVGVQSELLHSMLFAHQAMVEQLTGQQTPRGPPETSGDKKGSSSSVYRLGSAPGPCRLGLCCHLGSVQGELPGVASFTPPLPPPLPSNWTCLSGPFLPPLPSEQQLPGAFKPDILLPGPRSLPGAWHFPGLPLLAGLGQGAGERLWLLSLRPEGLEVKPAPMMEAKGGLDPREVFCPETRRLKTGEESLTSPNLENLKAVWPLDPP
As to conditions: protein: recombinant; tags: N-terminal GST; dsDNA, one strand shown. The procedure, abridged:
as §1

In test [13] the target is T8, ETS2 (Homo sapiens, UniProt P15036 1-469).
T8 sequence: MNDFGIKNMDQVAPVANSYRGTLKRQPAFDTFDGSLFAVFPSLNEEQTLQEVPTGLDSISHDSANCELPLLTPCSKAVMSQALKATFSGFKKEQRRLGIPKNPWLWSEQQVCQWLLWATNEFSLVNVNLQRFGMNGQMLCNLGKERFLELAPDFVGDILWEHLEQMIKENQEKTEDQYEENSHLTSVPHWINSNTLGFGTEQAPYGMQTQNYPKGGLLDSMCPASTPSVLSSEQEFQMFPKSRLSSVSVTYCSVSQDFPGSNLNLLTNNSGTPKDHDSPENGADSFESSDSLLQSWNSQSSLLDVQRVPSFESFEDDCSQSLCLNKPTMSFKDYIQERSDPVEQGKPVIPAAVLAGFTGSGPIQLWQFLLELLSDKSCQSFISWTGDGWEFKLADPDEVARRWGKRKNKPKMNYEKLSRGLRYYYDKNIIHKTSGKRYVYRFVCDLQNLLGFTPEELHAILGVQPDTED
The settings on record: protein: recombinant; tags: N-terminal GST; dsDNA, one strand shown. The procedure, abridged:
as §1

Test [14] has as its target T9, SPDEF (Homo sapiens, UniProt O95238 1-335).
T9 sequence: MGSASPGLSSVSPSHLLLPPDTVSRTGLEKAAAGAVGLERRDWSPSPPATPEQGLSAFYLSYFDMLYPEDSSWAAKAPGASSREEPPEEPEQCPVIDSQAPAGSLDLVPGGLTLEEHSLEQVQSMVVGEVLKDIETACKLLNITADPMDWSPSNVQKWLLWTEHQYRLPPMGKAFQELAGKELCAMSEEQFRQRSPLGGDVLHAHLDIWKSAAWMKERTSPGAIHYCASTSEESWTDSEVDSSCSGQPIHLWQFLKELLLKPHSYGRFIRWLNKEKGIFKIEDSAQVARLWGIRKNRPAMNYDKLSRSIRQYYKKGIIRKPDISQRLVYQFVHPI
As to conditions: protein: recombinant; tags: N-terminal GST; dsDNA, one strand shown. The procedure, abridged:
as §1

Test [15] addresses T10, ETV7 (Homo sapiens, UniProt Q9Y603 1-341).
T10 sequence: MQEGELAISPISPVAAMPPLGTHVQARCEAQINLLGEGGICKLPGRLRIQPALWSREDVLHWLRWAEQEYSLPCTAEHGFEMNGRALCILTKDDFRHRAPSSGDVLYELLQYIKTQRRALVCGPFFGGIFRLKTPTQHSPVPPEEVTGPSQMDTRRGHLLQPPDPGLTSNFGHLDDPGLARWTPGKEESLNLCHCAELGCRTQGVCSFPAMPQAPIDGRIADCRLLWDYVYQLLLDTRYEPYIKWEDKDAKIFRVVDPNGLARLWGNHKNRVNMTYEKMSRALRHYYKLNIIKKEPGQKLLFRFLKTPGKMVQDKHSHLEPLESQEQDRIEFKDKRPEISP
As to conditions: protein: recombinant; tags: N-terminal GST; dsDNA, one strand shown. The procedure, abridged:
as §1

In test [16] the target is T11, ELF5 (Homo sapiens, UniProt Q9UKW6-2 1-255).
T11 sequence: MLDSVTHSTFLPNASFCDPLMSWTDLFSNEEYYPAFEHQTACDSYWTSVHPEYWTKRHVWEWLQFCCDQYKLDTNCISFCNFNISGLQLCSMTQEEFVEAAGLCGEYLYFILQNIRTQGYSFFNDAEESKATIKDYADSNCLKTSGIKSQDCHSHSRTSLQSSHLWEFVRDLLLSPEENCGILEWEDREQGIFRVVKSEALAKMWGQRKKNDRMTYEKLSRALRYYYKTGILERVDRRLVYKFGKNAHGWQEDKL
The settings on record: protein: recombinant; tags: N-terminal GST; dsDNA, one strand shown. The procedure, abridged: as §1

Test [17] deals with T12, ETV3 (Homo sapiens, UniProt P41162-2 1-143).
T12 sequence: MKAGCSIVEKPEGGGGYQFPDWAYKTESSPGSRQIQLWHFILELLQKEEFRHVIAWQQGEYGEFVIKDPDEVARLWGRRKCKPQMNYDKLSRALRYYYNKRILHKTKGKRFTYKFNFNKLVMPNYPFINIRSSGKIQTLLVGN
The settings on record: protein: recombinant; tags: N-terminal GST; dsDNA, one strand shown. The procedure, abridged:
as §1

For test [18], the target named is ETV6 (Homo sapiens, UniProt P41212 1-452). The settings on record: protein: recombinant; tags: N-terminal GST; dsDNA, one strand shown. The procedure, abridged:
as §1

Chain of ELF4 (Q99607 whole entry): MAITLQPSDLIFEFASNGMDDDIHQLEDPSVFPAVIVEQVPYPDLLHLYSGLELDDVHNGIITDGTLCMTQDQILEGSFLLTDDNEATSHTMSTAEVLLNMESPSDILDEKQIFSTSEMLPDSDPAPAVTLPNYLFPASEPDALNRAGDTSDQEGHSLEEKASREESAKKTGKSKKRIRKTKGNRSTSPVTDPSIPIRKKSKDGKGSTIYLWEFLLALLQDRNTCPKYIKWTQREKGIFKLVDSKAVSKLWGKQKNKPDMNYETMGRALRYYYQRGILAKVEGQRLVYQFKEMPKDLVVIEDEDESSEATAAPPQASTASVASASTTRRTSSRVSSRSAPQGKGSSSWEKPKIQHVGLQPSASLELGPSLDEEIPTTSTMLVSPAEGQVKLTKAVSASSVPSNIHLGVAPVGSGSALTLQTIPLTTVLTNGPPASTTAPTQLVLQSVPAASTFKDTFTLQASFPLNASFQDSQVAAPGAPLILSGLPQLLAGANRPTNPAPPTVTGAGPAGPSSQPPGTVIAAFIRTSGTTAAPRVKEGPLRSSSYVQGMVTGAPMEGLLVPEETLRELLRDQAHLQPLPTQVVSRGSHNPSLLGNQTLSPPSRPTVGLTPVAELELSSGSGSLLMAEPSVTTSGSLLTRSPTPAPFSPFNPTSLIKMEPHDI
Chain of ETV6 (P41212 whole entry): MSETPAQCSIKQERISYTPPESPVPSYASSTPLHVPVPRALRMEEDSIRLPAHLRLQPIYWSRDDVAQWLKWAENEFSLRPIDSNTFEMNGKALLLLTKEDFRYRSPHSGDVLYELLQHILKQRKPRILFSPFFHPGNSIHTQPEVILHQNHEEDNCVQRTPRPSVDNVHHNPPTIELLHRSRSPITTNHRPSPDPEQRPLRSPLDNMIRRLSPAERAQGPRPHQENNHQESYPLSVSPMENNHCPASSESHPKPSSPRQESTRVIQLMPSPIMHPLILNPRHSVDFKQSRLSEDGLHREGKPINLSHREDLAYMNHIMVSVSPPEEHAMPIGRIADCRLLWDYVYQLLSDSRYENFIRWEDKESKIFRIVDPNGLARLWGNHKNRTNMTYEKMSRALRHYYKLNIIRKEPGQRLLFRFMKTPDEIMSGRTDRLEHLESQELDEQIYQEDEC
Chain of ETV5 (P41161 whole entry): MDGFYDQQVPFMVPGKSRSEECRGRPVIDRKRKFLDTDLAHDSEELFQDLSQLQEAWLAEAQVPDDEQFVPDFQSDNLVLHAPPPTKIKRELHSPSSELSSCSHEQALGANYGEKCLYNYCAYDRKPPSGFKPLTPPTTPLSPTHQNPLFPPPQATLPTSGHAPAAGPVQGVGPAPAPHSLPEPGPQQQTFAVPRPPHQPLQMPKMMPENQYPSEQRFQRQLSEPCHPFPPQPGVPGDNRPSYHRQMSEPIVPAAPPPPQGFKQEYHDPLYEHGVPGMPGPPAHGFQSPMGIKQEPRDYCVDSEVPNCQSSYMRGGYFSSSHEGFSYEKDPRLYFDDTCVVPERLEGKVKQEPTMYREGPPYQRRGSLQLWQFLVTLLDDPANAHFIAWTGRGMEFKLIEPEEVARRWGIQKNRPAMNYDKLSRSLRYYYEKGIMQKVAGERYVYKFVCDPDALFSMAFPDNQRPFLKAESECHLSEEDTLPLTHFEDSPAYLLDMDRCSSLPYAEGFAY
Chain of CRX (O43186 whole entry): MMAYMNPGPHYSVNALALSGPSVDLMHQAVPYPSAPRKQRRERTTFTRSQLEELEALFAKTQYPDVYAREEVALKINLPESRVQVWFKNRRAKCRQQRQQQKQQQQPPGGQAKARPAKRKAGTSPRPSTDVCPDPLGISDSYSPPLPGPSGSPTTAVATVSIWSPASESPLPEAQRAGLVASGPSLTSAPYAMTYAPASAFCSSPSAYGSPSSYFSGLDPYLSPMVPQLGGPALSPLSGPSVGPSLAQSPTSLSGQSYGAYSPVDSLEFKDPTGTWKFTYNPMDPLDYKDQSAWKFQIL
Chain of HSF1 (Q00613 whole entry): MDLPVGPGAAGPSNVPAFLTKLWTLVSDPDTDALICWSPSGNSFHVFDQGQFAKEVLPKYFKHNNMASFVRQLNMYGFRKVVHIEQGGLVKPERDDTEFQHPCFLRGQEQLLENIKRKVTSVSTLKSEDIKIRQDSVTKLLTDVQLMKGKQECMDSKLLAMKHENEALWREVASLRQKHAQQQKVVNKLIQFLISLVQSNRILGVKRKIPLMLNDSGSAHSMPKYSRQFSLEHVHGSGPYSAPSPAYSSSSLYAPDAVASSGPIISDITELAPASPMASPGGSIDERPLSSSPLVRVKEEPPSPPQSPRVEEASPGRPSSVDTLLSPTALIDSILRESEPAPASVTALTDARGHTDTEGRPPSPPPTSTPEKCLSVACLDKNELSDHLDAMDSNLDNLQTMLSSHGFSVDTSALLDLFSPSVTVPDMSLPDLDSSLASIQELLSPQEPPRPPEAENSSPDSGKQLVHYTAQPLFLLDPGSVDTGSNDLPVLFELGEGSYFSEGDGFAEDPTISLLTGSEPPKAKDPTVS
Chain of ETV1 (P50549 whole entry): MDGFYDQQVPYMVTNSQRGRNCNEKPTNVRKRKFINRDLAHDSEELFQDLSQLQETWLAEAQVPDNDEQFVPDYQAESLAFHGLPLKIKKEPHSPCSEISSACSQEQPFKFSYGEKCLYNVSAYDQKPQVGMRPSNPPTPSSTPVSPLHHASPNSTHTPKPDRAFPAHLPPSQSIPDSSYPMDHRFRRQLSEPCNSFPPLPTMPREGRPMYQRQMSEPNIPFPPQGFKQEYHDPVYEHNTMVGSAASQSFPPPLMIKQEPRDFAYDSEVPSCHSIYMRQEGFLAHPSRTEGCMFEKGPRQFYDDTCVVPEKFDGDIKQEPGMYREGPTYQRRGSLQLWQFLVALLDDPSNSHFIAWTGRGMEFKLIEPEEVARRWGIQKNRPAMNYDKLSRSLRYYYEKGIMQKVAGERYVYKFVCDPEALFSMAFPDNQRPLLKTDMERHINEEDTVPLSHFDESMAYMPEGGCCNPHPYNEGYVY

With TCTCCA, the binding signal is 1.44 fold enrichment (6-mer frequency, TF over GST control) in [1]; 1.39 fold enrichment (6-mer frequency, TF over GST control) in [2]; 1.91 fold enrichment (6-mer frequency, TF over GST control) in test [3]; 1.36 fold enrichment (6-mer frequency, TF over GST control) in [4]; 1.42 fold enrichment (6-mer frequency, TF over GST control) in [5]; 1.69 fold enrichment (6-mer frequency, TF over GST control) in [6]. For the same sequence, the binding signal in test [7] is 1.55 fold enrichment (6-mer frequency, TF over GST control); in test [8], 1.29 fold enrichment (6-mer frequency, TF over GST control); in test [9], 1.52 fold enrichment (6-mer frequency, TF over GST control); in test [10], 1.38 fold enrichment (6-mer frequency, TF over GST control); in [11], 1.42 fold enrichment (6-mer frequency, TF over GST control); in [12], 1.58 fold enrichment (6-mer frequency, TF over GST control). The binding signal in test [13] is 1.53 fold enrichment (6-mer frequency, TF over GST control); in [14] it was 1.5 fold enrichment (6-mer frequency, TF over GST control); in [15], 1.31 fold enrichment (6-mer frequency, TF over GST control); in [16], 1.37 fold enrichment (6-mer frequency, TF over GST control); in [17] it was 1.41 fold enrichment (6-mer frequency, TF over GST control); in [18], 1.4 fold enrichment (6-mer frequency, TF over GST control).
